Compounds without any hit were thinned out: in the full panel of roughly 83,000, 20% have a hit.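 Cell lines were cultured in 96-well plates, exposed to a single compound concentration, and assessed for percent growth 48 hours later.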 The source made the active and inactive calls. Rule for the calls: active = growth percent below 10; inactive = the rest.
System: NCI-H23 lung
Experiment: NCI-60 one-dose screen, 48 h (100 = growth as untreated, 0 = no growth, -100 = all killed)
Settings: 10 µM

Question: For O=C(/C=C/c1ccco1)c1nc2ccccc2n1Cc1ccc(Br)cc1, which growth is on record?
Answer: 27.4% (inactive)

Question: How did the growth turn out when O=C(/C=C/c1ccco1)c1nc2ccccc2n1Cc1ccc(F)cc1 was run?
Answer: 65.2% (inactive)

Question: COc1cc2cc(C(=O)N3C[C@@H](CCl)c4c3cc(OC(=O)N3CCN(C)[C@@H]5CSSC[C@@H]53)c3ccccc43)[nH]c2c(OC)c1OC was tested. Which growth did it give?
Answer: -67.5% (active)

Question: With C#CC[Se]C(=O)c1ccc2n[se]nc2c1 as the compound, how does the growth read?
Answer: 77% (inactive)

Question: For O=C(/C=C/c1ccc(Cl)cc1Cl)c1nc2ccccc2n1Cc1ccc(F)cc1, which growth is on record?
Answer: 47.8% (inactive)

Question: For O=C(/C=C/c1ccc(Cl)cc1)c1nc2ccccc2n1Cc1ccc(Br)cc1, which growth is on record?
Answer: 61.9% (inactive)

Question: How did the growth turn out when CCOP(=O)(OCC)C(NC(C)=O)C(=O)SCCN (stereo unspecified) was run?
Answer: 101% (inactive)

Question: Which growth does the source give for COc1cc2cc(C(=O)N3C[C@@H](CCl)c4c3cc(OC(=O)N3CCN(C)[C@@H]5CSSC[C@H]53)c3ccccc43)[nH]c2c(OC)c1OC here?
Answer: -80.6% (active)

Question: With CC12OOC(C)(OO1)C2CCC(=O)OCCNc1ccnc2cc(Cl)ccc12 (stereo unspecified) as the compound, how does the growth read?
Answer: 4.36% (active)

Question: CC(C)N=C([Se])NC(=O)c1cccs1 was tested. Which growth did it give?
Answer: -33.4% (active)

Question: For CC12CCC3(CCC(=O)NCCCNc4ccnc5cc(Cl)ccc45)[C@@](C)(OO[C@]3(C)O1)O2, which growth is on record?
Answer: -43.6% (active)

Question: For CC[C@]12C=CCN3CC[C@@]4(c5ccc(OC)cc5N(C)[C@H]4[C@@](O)(C(=O)OC)[C@@H]1OC(=O)CCCC[P+](C1CCCCC1)(C1CCCCC1)C1CCCCC1)[C@@H]32, which growth is on record?
Answer: -9.66% (active)

Question: For COCCOCCOCCOc1ccc(-n2cc(CCCN(CCNc3ccnc4cc(Cl)ccc34)C(=O)CCC(=O)O[C@@H]3O[C@@H]4OC5(C)CC[C@H]6[C@H](C)CC[C@@H]([C@H]3C)[C@@]46OO5)nn2)cc1, which growth is on record?
Answer: 47.9% (inactive)

Question: With C[C@H]1[C@@H](CC(=O)N[C@@H](Cc2coc3ccccc23)B(O)O)O[C@@H]2OC3(C)CC[C@H]4[C@H](C)CC[C@@H]1[C@@]24OO3 as the compound, how does the growth read?
Answer: -65.9% (active)

Question: For COP(=O)(CC(F)(F)C(F)(F)F)OC, which growth is on record?
Answer: 41.8% (inactive)

Question: How did the growth turn out when CC[C@]12C=CCN3CC[C@@]4(c5ccc(OC)cc5N(C)[C@H]4[C@@](O)(C(=O)OC)[C@@H]1OC(=O)CCC[P+](c1ccc(C)cc1)(c1ccc(C)cc1)c1ccc(C)cc1)[C@@H]32 was run?
Answer: -90.7% (active)

Question: With CC1=C(COCCOC(=O)c2ccc(S(=O)(=O)F)cc2)C2=C(C)C3(CC3)[C@@](C)(O)C(=O)C2=C1 as the compound, how does the growth read?
Answer: -85.6% (active)

Question: CC1=C(CCC=NNC(N)=O)C2=C(C)C3(CC3)[C@@](C)(O)C(=O)C2=C1 was tested. Which growth did it give?
Answer: -78.2% (active)

Question: Which growth does the source give for CCOP(=O)(CC(F)(F)C(F)(F)F)OCC here?
Answer: 50.4% (inactive)

Question: Which growth does the source give for CC1=C2C(=C[C@@](C)(COP(=O)(Oc3ccccc3)Oc3ccccc3)[C@@H]2O)C(=O)[C@@](C)(O)C12CC2 here?
Answer: -84.6% (active)

Question: For CC(=O)Oc1ccccc1C(=O)NC([Se])=NC1CCCCC1, which growth is on record?
Answer: -0.217% (active)

Question: Which growth does the source give for O=C(/C=C/c1ccc(Cl)cc1)c1nc2ccccc2n1Cc1ccc(F)cc1 here?
Answer: 33.4% (inactive)

Question: Which growth does the source give for CC1=C(CCC=O)C2=C(C)C3(CC3)[C@@](C)(O)C(=O)C2=C1 here?
Answer: -86% (active)

Question: C[C@H]1[C@H](OC(=O)CCC(=O)N(CCCc2cn(-c3ccc(C#N)cc3)nn2)CCNc2ccnc3cc(Cl)ccc23)O[C@@H]2OC3(C)CC[C@H]4[C@H](C)CC[C@@H]1[C@@]24OO3 was tested. Which growth did it give?
Answer: 47.3% (inactive)

Question: How did the growth turn out when C[C@H]1[C@@H](Oc2ccc(-c3cn(-c4ccnc5cc(Cl)ccc45)nn3)cc2)O[C@@H]2OC3(C)CC[C@H]4[C@H](C)CC[C@@H]1[C@@]24OO3 was run?
Answer: 28.4% (inactive)

Question: With COc1ccc(/C=C/C(=O)c2nc3ccccc3n2Cc2ccc(Br)cc2)cc1 as the compound, how does the growth read?
Answer: 61.9% (inactive)

Question: For COC(=O)CCn1c(-c2ccc(-n3cc(-c4ccc(O[C@H]5O[C@@H]6OC7(C)CC[C@H]8[C@H](C)CC[C@@H]([C@H]5C)[C@@]68OO7)cc4)nn3)cc2)nc2ccccc21, which growth is on record?
Answer: 13.6% (inactive)

System: NCI-H226 lung
Experiment: as above
Settings: 10 µM

Question: For O=C(/C=C/c1ccco1)c1nc2ccccc2n1Cc1ccc(Br)cc1, which growth is on record?
Answer: 48.2% (inactive)

Question: Which growth does the source give for O=C(/C=C/c1ccco1)c1nc2ccccc2n1Cc1ccc(F)cc1 here?
Answer: 77.9% (inactive)

Question: How did the growth turn out when COc1cc2cc(C(=O)N3C[C@@H](CCl)c4c3cc(OC(=O)N3CCN(C)[C@@H]5CSSC[C@@H]53)c3ccccc43)[nH]c2c(OC)c1OC was run?
Answer: -26.1% (active)

Question: For C#CC[Se]C(=O)c1ccc2n[se]nc2c1, which growth is on record?
Answer: 23% (inactive)

Question: Which growth does the source give for O=C(/C=C/c1ccc(Cl)cc1Cl)c1nc2ccccc2n1Cc1ccc(F)cc1 here?
Answer: 38.7% (inactive)

Question: O=C(/C=C/c1ccc(Cl)cc1)c1nc2ccccc2n1Cc1ccc(Br)cc1 was tested. Which growth did it give?
Answer: 57.4% (inactive)

Question: With CCOP(=O)(OCC)C(NC(C)=O)C(=O)SCCN (stereo unspecified) as the compound, how does the growth read?
Answer: 106% (inactive)

Question: COc1cc2cc(C(=O)N3C[C@@H](CCl)c4c3cc(OC(=O)N3CCN(C)[C@@H]5CSSC[C@H]53)c3ccccc43)[nH]c2c(OC)c1OC was tested. Which growth did it give?
Answer: -42.7% (active)

Question: How did the growth turn out when COc1ccc2cc([C@H](C)C(=O)[Se]CCC#N)ccc2c1 was run?
Answer: -49.9% (active)

Question: With CC12OOC(C)(OO1)C2CCC(=O)OCCNc1ccnc2cc(Cl)ccc12 (stereo unspecified) as the compound, how does the growth read?
Answer: 98% (inactive)

Question: For CC(C)N=C([Se])NC(=O)c1cccs1, which growth is on record?
Answer: 64.6% (inactive)

Question: For Cc1ccc2[nH]c(=S)n(-c3ccc(F)cc3)c(=O)c2c1, which growth is on record?
Answer: 97.6% (inactive)

Question: CCOC(=O)C1=C(Nc2ccccc2)C(=O)OC12C(=O)Nc1ccccc12 (stereo unspecified) was tested. Which growth did it give?
Answer: 115% (inactive)

Question: For CC12CCC3(CCC(=O)NCCCNc4ccnc5cc(Cl)ccc45)[C@@](C)(OO[C@]3(C)O1)O2, which growth is on record?
Answer: 0.706% (active)

Question: For CC[C@]12C=CCN3CC[C@@]4(c5ccc(OC)cc5N(C)[C@H]4[C@@](O)(C(=O)OC)[C@@H]1OC(=O)CCCC[P+](C1CCCCC1)(C1CCCCC1)C1CCCCC1)[C@@H]32, which growth is on record?
Answer: -22% (active)

Question: Which growth does the source give for CC(=O)Oc1ccccc1C(=O)[Se]C(=NC(C)C)NC(C)C here?
Answer: -67.2% (active)

Question: Which growth does the source give for COCCOCCOCCOc1ccc(-n2cc(CCCN(CCNc3ccnc4cc(Cl)ccc34)C(=O)CCC(=O)O[C@@H]3O[C@@H]4OC5(C)CC[C@H]6[C@H](C)CC[C@@H]([C@H]3C)[C@@]46OO5)nn2)cc1 here?
Answer: 53.5% (inactive)

Question: How did the growth turn out when C[C@H]1[C@@H](CC(=O)N[C@@H](Cc2coc3ccccc23)B(O)O)O[C@@H]2OC3(C)CC[C@H]4[C@H](C)CC[C@@H]1[C@@]24OO3 was run?
Answer: -28.1% (active)

Question: With COP(=O)(CC(F)(F)C(F)(F)F)OC as the compound, how does the growth read?
Answer: -55.6% (active)

Question: For CC12OOC(C)(OO1)C2CCC(=O)NCCNc1ccnc2cc(Cl)ccc12 (stereo unspecified), which growth is on record?
Answer: 93.7% (inactive)

Question: With CC[C@]12C=CCN3CC[C@@]4(c5ccc(OC)cc5N(C)[C@H]4[C@@](O)(C(=O)OC)[C@@H]1OC(=O)CCC[P+](c1ccc(C)cc1)(c1ccc(C)cc1)c1ccc(C)cc1)[C@@H]32 as the compound, how does the growth read?
Answer: -77.4% (active)

Question: How did the growth turn out when CC(C)N=C([Se])NC(=O)c1ccccc1 was run?
Answer: -33.5% (active)

Question: For CC[C@]12C=CCN3CC[C@@]4(c5ccc(OC)cc5N(C)[C@H]4[C@@](O)(C(=O)OC)[C@@H]1OC(=O)CCC[P+](C1CCCCC1)(C1CCCCC1)C1CCCCC1)[C@@H]32, which growth is on record?
Answer: -20% (active)

Question: CC1=C(COCCOC(=O)c2ccc(S(=O)(=O)F)cc2)C2=C(C)C3(CC3)[C@@](C)(O)C(=O)C2=C1 was tested. Which growth did it give?
Answer: -39.9% (active)

Question: Which growth does the source give for CC[C@]12C=CCN3CC[C@@]4(c5ccc(OC)cc5N(C)[C@H]4[C@@](O)(C(=O)OC)[C@@H]1OC(=O)CCCC[P+](c1ccc(OC)cc1)(c1ccc(OC)cc1)c1ccc(OC)cc1)[C@@H]32 here?
Answer: -63.6% (active)

Question: CC1=C(CCC=NNC(N)=O)C2=C(C)C3(CC3)[C@@](C)(O)C(=O)C2=C1 was tested. Which growth did it give?
Answer: -71.7% (active)

Question: How did the growth turn out when CC[C@@]12CC(C(=O)OC)=C3Nc4cc5c(cc4[C@@]34CCN(C[C@H]3O[C@H]31)[C@@H]24)[C@@H]1[C@H](O5)[C@@H](O)[C@@]2(CC)CC(C(=O)OC)=C3Nc4cc(OC)ccc4[C@@]34CCN1[C@@H]24 was run?
Answer: -4.56% (active)

Question: CCOP(=O)(CC(F)(F)C(F)(F)F)OCC was tested. Which growth did it give?
Answer: -23.5% (active)

Question: For CC1=C2C(=C[C@@](C)(COP(=O)(Oc3ccccc3)Oc3ccccc3)[C@@H]2O)C(=O)[C@@](C)(O)C12CC2, which growth is on record?
Answer: -63.9% (active)

Question: How did the growth turn out when CC(=O)Oc1ccccc1C(=O)NC([Se])=NC1CCCCC1 was run?
Answer: -21% (active)

Question: For C[C@H]1[C@H](OC(=O)CCC(=O)N(CCCc2cn(-c3ccc(CN4CCOCC4)cc3)nn2)CCNc2ccnc3cc(Cl)ccc23)O[C@@H]2OC3(C)CC[C@H]4[C@H](C)CC[C@@H]1[C@@]24OO3, which growth is on record?
Answer: 54.1% (inactive)

Question: For O=C(/C=C/c1ccc(Cl)cc1)c1nc2ccccc2n1Cc1ccc(F)cc1, which growth is on record?
Answer: 36.6% (inactive)

Question: How did the growth turn out when CC1=C(CCC=O)C2=C(C)C3(CC3)[C@@](C)(O)C(=O)C2=C1 was run?
Answer: -61.5% (active)

Question: O=C(NC([Se])=NC1CCCCC1)c1ccc2c(c1)OCO2 was tested. Which growth did it give?
Answer: 85.6% (inactive)

Question: C[C@H]1[C@H](OC(=O)CCC(=O)N(CCCc2cn(-c3ccc(C#N)cc3)nn2)CCNc2ccnc3cc(Cl)ccc23)O[C@@H]2OC3(C)CC[C@H]4[C@H](C)CC[C@@H]1[C@@]24OO3 was tested. Which growth did it give?
Answer: 60.3% (inactive)

Question: C[C@H]1[C@@H](Oc2ccc(-c3cn(-c4ccnc5cc(Cl)ccc45)nn3)cc2)O[C@@H]2OC3(C)CC[C@H]4[C@H](C)CC[C@@H]1[C@@]24OO3 was tested. Which growth did it give?
Answer: 48.2% (inactive)

Question: For COc1ccc(/C=C/C(=O)c2nc3ccccc3n2Cc2ccc(Br)cc2)cc1, which growth is on record?
Answer: 69.7% (inactive)

Question: COC(=O)CCn1c(-c2ccc(-n3cc(-c4ccc(O[C@H]5O[C@@H]6OC7(C)CC[C@H]8[C@H](C)CC[C@@H]([C@H]5C)[C@@]68OO7)cc4)nn3)cc2)nc2ccccc21 was tested. Which growth did it give?
Answer: 32.8% (inactive)

Question: For C[C@H]1[C@H](OC(=O)CCC(=O)N(CCCc2cn(-c3ccc([N+](=O)[O-])cc3)nn2)CCNc2ccnc3cc(Cl)ccc23)O[C@@H]2OC3(C)CC[C@H]4[C@H](C)CC[C@@H]1[C@@]24OO3, which growth is on record?
Answer: 61.6% (inactive)
